# Screening results: PubChem, National Center for Advancing Translational Sciences (NCATS)
# DT40 TDP1 no CPT = qHTS for Inhibitors of human tyrosyl-DNA phosphodiesterase 1 (TDP1): qHTS in cells in absence of CPT; hit rate 15% among 420,000; Potency, µM (top dose mostly 46.2 µM), for inactives: at the highest dose activity change, negative = growth inhibition, actives largely listed as inhibitors; DT40 Tdp1-/- hTDP1 cells, no CPT, ATP luminescence, 48 h; further: potency means the concentration at half of the fitted maximal effect; nearly all actives have a fitted effect of over 55% in size
#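 Growth of hTDP1-complemented DT40 Tdp1-knockout cells is measured by ATP luminescence after at least 48 hr compound exposure at 37 °C, with DMSO substituting for the 20 nM CPT used in the parallel screen.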
# HT1080 IDH1KD tx = qHTS for induction of synthetic lethality in tumor cells producing 2HG: qHTS for the HT-1080-IDH1KD cell line; hit rate 2% among 360,000; HT-1080 IDH1 knockdown viability, ATP luminescence, 48 h; AID 686971, 2013; Potency, µM (series often up to 46.1 µM), for the others: top-dose activity, negative = toxicity, hits mostly cytotoxic;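 further: potency means the concentration at half of the fitted maximal effect; 0% = DMSO wells and -100% = cell-free medium wells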
#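 Cytotoxicity counter-line: IDH1KD HT-1080, 48 h, CellTiter-Glo. Curves classed by r2, magnitude and activity.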
# 12-LOX inh = Primary qHTS assay for inhibitors of human arachidonate 12S-lipoxygenase (ALOX12): Round 2. Polyunsaturated fatty acid lipoxygenase ALOX12 (Homo sapiens), P18054. hit rate 1.1% among 580,000. Potency, µM (highest dose often 108 µM), without a hit: top-dose activity change, negative = inhibition, usual class: inhibitors. purified 12hLO, xylenol orange hydroperoxide absorbance; further: potency means the concentration at half of the fitted maximal effect
# Target sequence (P18054 whole entry, looked up): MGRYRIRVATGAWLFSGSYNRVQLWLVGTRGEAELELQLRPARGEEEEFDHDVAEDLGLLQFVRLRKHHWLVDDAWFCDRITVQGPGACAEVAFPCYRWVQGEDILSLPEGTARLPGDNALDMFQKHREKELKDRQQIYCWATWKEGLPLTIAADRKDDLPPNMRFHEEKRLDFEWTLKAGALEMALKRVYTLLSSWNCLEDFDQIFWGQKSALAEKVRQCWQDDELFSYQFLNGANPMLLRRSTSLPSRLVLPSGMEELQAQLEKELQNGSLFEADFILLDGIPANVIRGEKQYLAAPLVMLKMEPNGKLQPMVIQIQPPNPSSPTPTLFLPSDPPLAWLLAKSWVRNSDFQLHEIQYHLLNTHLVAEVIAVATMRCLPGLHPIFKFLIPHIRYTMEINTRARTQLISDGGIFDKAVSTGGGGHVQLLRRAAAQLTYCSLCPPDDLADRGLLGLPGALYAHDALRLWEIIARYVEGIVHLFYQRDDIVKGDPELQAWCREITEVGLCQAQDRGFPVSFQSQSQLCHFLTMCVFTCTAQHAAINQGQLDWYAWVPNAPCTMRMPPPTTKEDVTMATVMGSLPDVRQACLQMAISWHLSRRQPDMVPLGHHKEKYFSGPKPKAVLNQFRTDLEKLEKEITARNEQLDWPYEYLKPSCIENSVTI
#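 Purified human 12hLO (150 nM final) in 25 mM Hepes, 0.01% Triton X-100, pH 7.0 was preincubated 15 min at room temperature with compound. Then 40 uM arachidonic acid was added, 30 min. Hydroperoxide was read by Fe-XO absorbance ratio 573/405 nm.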
# HT1080NT lethal = qHTS for induction of synthetic lethality in tumor cells producing 2HG: qHTS for the HT-1080-NT fibrosarcoma cell line; HT-1080-NT fibrosarcoma viability, CellTiter-Glo ATP luminescence, 48 h; Potency, µM (top dose mostly 46.1 µM), inactives show top-dose activity, negative = less viability, actives largely listed as cytotoxic; hit rate 1.6% among 360,000; AID 686970, 2013;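 further: NT is the 2HG producing partner of a matched IDH1 knockdown line; potency means the concentration at half of the fitted maximal effect; 0% = DMSO-treated cells and -100% = media-only wells without cells; nearly all actives have a fitted effect of over 55% in size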
#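 Viability of the 2HG-overproducing fibrosarcoma line after 48 hours of compound exposure at 37 degrees C was determined by luminescence with CellTiter-Glo, and concentration-effect curves were then fitted and categorized.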
# TDP1 cell CPT = qHTS for Inhibitors of human tyrosyl-DNA phosphodiesterase 1 (TDP1): qHTS in cells in presence of CPT; AID 686979, 2013; hit rate 12% among 420,000; Potency, µM (highest dose often 46.2 µM), for inactives: top-dose activity change, negative = growth inhibition, actives largely listed as inhibitors; chicken DT40 Tdp1-/-;hTDP1 cells + 20 nM CPT, ATP luminescence, 48 h; further: potency means the concentration at half of the fitted maximal effect; nearly all actives have a fitted effect of over 55% in size
#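 Cell growth measured by CellTiter-Glo luminescence after a minimum 48 h, 37 C compound exposure with 20 nM CPT in Tdp1-knockout DT40 cells stably expressing hTDP1, seeded 400/well; qHTS titration format.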
# IL-1B inflam inh = qHTS for Inhibitors of Inflammasome Signaling: IL-1-beta AlphaLISA Primary Screen; activity change, % at 57.5 µM; THP-1 LPS/ATP IL-1B secretion, AlphaLISA, 16 h; hits give low values; AID 743279, 2014; hit rate 4.7% among 360,000; in the data active means activity change below about -50%; inconclusive means mostly about -30% to -49%
#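 Secreted IL-1B measured by AlphaLISA bead assay after 16 h compound exposure of THP-1 cells; compounds (final up to 57.5 uM) added 1 h before LPS (250 ng/mL) and ATP (1.25 mM) stimulation; lower signal means less secretion.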
# Active calls of the source: *; ? = inconclusive; · = no result given; [ ] = another dose, or the depositor's remark. Only a selection was taken, and hits are over-represented in it overall. Unless noted, the call rests on the fitted dose curve; in most records, active means well fitted curve in the direction sought with a large enough effect; inconclusive means small, poorly fitted or top-dose-only effect, or another doubt; inactive means no such curve, though single readings can be large; an effect the other way counts as inactive or inconclusive. Unless noted, on the % scale 0 is the no-effect control and ±100 the full control effect.
SMILES,DT40 TDP1 no CPT,HT1080 IDH1KD tx,12-LOX inh,HT1080NT lethal,TDP1 cell CPT,IL-1B inflam inh
O=C(NCCN1CCOCC1)c1ccc2nc(-c3ccccc3)cn2c1,·,·,64%,·,·,·
CC(C)Cn1c2c(c(O)c(C(=O)Nc3nc4ccccc4s3)c1=O)CCCC2,?,12%,257%,15%,?,15
CC1CC(C)CN(C(=O)c2ccc3c(c2NCCO)C(=O)c2ccccc2C3=O)C1 (configuration not stated),23µM*,?,0%,?,29µM*,-23
CCC(CC)c1nnc(NC(=O)c2cc([N+](=O)[O-])ccc2N2CCOCC2)s1,18µM*,-4%,?,-8%[9.24 µM],?,1
COc1cc(-c2cnc3ccccc3c2)cc2c1OCCN(C(=O)CCC(=O)c1ccc(F)cc1)C2,-22%,·,2%,·,11%[9.04 µM],·
COc1ccc(C[C@@H]2CN3C(=NC[C@@H]3Cc3ccc(O)cc3)N2C[C@H](C)NC(=O)CCC2CCCCC2)cc1,5.2µM*,-7%,·,-10%,5.8µM*,?
Cc1cn2nc(C(=O)NCc3cc(F)cc(F)c3)cc2c(N(C)Cc2ccccc2)n1,·,·,51%,·,·,·
CC(C)(C)c1cc(/C=C/C(=O)O)cc(C(C)(C)C)c1O,·,·,8.9µM*,·,·,·
COC(=O)[C@]12CCCCC=C1N(CCC1=CCCCC1)C(=O)[C@H](CC(=O)NCc1cccc(C(F)(F)F)c1)C2,23µM*,?,0%,?,?,?
COc1ccc(OC)c(CNC(=O)C2CCCN(c3ncnc4onc(-c5ccc(F)cc5)c34)C2)c1 (configuration not stated),-8%,·,-7%,·,4%,·
CCOc1ccccc1Nc1sc(C(=O)c2ccccc2)c(N)c1S(=O)(=O)c1ccc(C)cc1,5.8µM*,·,-12%,·,?,·
Cc1ccc(C(=O)N2C(C(=O)N3CCOCC3)COC23CCN(C(=O)c2ccc(F)cc2)CC3)cc1 (configuration not stated),·,·,18%,·,·,·
Cc1cc(NC(=O)N2CCC(n3cnnc3C3CC3)C2)ccc1Br (configuration not stated),·,·,6%,·,·,·
COC(=O)c1cc(C(=O)c2c(C)cc3ccccn23)cc([N+](=O)[O-])c1,12µM*,?,?,16µM*,8.2µM*,34
Clc1ccc(CSc2ncnc3c2ncn3C2CCCCO2)cc1 (configuration not stated),16µM*,-29%,7%,-19%,?,-26
CNC(=O)c1[nH]cnc1C(=O)N[C@@H](Cc1ccccc1)C(=O)OCc1ccccc1,?,-8%,21%,-29%,15µM*,55
Cc1ccc(S(=O)(=O)N2CCC(=O)N(CCOCc3cccc(C(F)(F)F)c3)CC2)cc1,?,1%,?,-6%,15µM*,?
CC(C)(C)c1ccc(-n2ncc3c2CCCC3NC(=O)CN2CCCCC2=O)cc1 (configuration not stated),?,?,4%,?,16µM*,12
COc1ccc(CCN(Cc2ccc(C(C)C)cc2)S(=O)(=O)c2ccc(S(=O)(=O)N(C)C)cc2)cc1OC,?,-10%,-18%,-12%,?,6
Cc1cc(C)c2c(NC(=O)CCl)nn(C)c2n1,12µM*,?,3%,?,13µM*,-98*
O=C1CCCN1c1ccc(S(=O)(=O)NCCc2ccc(Cl)cc2)cc1,?,?,18%,-18%,?,16
CC(C)C(NS(C)(=O)=O)c1nnc2n1CCN(Cc1cccc3ncccc13)CC2 (configuration not stated),-13%,·,10%,·,-1%,·
Cc1ccc(S(=O)(=O)N2C[C@H]3[C@H]4C(=O)N(Cc5ccccc5)C(=O)[C@H]4CC(=O)[C@H]3[C@@H]2c2ccccc2F)cc1,?,2%,-27%,-1%,?,2
